Laboratory results: PubChem BioAssay (Tox21)
Several values for one entry are separate records, joined by “and”; a condition that tells them apart may be missing. Identical values can stand only once. Records with an inconclusive call do not appear. Entries that show only a call come without a potency. A number with no mark means an inactive call. Activity calls are given as the source filed them. Unless noted, calls come from the whole dose curve; as a rule, active = well fitted curve in the direction sought with a large enough effect in the repeat runs; inconclusive = weak or mixed curves; inactive = no such curve, though single readings can be large; an effect the other way counts as inactive or inconclusive.

How the values were obtained:
[1] = qHTS assay to identify small molecule antagonists of the thyroid receptor (TR) signaling pathway - cell viability counter screen (AID 743064); note: nearly all actives have a fitted effect of over 50% in size
Summary of the method: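 GH3.TRE-Luc cells, 4 h pre-plating; cpd + T3 1 nM final; 37 °C 23.5 h; CellTiter-Fluor 30 min; fluorescence read.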

[2] = qHTS assay to identify small molecule antagonists of the thyroid receptor (TR) signaling pathway (AID 743065); note: nearly all actives have a fitted effect of over 55% in size
Summary of the method: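 GH3.TRE-Luc rat pituitary cells carrying two TR response elements driving luciferase were plated for 4 h, given compound plus 1 nM T3 (final), and incubated 23.5 h at 37 C. ONE-Glo luminescence measured reporter inhibition; CellTiter-Fluor fluorescence tracked cytotoxicity.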

[3] = test system: thyroid hormone receptor (rat, GH3 cells); experiment: qHTS assay to identify small molecule agonists of the thyroid receptor (TR) signaling pathway (AID 743066; calls by dose curve)
[4] = target: Estrogen receptor (Homo sapiens) (UniProt P03372); experiment: qHTS assay to identify small molecule antagonists of the estrogen receptor alpha (ER-alpha) signaling pathway (AID 743069; active = well fitted curve in the direction sought with a large enough effect in the signal ratio in the repeat runs, not every such curve was filed as active; the % refers to the signal ratio)
Chain of Estrogen receptor (Homo sapiens) (P03372 whole entry, looked up): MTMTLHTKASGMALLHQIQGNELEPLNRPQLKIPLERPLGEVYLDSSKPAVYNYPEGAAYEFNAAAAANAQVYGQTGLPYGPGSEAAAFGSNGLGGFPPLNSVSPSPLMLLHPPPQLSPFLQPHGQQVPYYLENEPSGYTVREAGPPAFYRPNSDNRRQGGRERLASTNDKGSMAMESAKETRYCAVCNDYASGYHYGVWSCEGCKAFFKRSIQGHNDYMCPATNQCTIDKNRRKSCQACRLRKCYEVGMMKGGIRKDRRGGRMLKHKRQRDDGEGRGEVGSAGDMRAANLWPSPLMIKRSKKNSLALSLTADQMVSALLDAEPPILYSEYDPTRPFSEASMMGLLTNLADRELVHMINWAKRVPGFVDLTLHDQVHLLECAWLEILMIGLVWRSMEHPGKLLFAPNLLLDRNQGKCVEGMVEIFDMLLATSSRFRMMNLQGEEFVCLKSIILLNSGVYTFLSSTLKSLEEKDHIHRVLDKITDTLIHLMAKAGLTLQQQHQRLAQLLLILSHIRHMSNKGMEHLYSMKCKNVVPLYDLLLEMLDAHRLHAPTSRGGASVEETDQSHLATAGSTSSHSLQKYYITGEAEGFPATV
Summary of the method: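 Estradiol-stimulated ER-alpha-UAS-bla HEK293 cells, 18 hr compound exposure at 37C. LiveBLAzer B/G substrate, 2 hr RT, fluorescence read.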

[5] = qHTS assay to identify small molecule antagonists of the estrogen receptor alpha (ER-alpha) signaling pathway - cell viability counter screen (AID 743074; calls by dose curve;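 note: HEK293 cells carrying ER-alpha-UAS-bla reporter stimulated with 17beta-estradiol; nearly all actives have a fitted effect of over 45% in size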)
[6] = target: Estrogen receptor (Homo sapiens) (UniProt P03372); experiment: qHTS assay to identify small molecule agonists of the estrogen receptor alpha (ER-alpha) signaling pathway (AID 743075; calls by dose curve;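 note: HEK293 GripTite cells with ER-alpha and UAS-driven beta-lactamase reporter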; note: potency is the fitted concentration of half-maximal effect)
[7] = target: Estrogen receptor (Homo sapiens) (UniProt P03372); experiment: qHTS assay to identify small molecule agonists of the estrogen receptor alpha (ER-alpha) signaling pathway using the BG1 cell line (AID 743079); details: BG1Luc4E2 cells, ERE-luciferase agonist, 22 h; note: nearly all actives have a fitted effect of over 20% in size; note: potency is the fitted concentration of half-maximal effect
[8] = qHTS assay to identify small molecule antagonists of the estrogen receptor alpha (ER-alpha) signaling pathway using the BG1 cell line (AID 743080; calls by dose curve;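 note: BG1 cells stimulated with 17beta-estradiol alongside compound; nearly all actives have a fitted effect of over 25% in size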)
Summary of the method: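 BG1-Luc-4E2 cells (endogenous full-length ER-alpha, stable 4×ERE-luciferase) were starved 5 days in phenol-red-free medium with 10% charcoal-stripped FBS, plated 24 h, then given compound plus 17beta-estradiol for 21.5 h at 37 C; ONE-Glo luminescence read after 30 min.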

[9] = qHTS assay to identify small molecule antagonists of the estrogen receptor alpha (ER-alpha) signaling pathway using the BG1 cell line - cell viability counter screen (AID 743081);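 note: compound given together with 17beta-estradiol as the ER stimulus; nearly all actives have a fitted effect of over 45% in size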
Aromatase (Homo sapiens) = Aromatase (Homo sapiens) (UniProt P11511); experiment: qHTS assay to identify aromatase inhibitors (AID 743083); note: nearly all actives have a fitted effect of over 55% in size
Chain of Aromatase (Homo sapiens) (P11511 whole entry, looked up): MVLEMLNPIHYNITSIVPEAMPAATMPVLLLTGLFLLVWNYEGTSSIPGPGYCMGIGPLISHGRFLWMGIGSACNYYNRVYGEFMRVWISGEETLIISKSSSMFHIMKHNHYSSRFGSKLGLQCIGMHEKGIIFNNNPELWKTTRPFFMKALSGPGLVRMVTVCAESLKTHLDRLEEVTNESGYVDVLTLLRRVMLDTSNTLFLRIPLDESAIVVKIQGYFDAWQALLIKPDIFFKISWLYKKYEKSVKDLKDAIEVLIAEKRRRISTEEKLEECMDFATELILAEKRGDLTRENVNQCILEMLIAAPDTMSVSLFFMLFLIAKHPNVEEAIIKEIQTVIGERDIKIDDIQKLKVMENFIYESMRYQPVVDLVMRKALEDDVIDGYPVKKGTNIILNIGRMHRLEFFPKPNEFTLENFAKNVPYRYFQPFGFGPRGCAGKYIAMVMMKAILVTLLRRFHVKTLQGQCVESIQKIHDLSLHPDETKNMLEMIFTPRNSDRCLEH

| Compound | Potency [1] | Potency [2] | Potency [3] | Potency [4] | Potency [5] | Potency [6] | activation ([7]; at 95 µM (top of the series)) | Potency [8] | Potency [9] | Potency (Aromatase (Homo sapiens)) | activation ([7]; at 70.3 µM (top of the series)) | activation ([7]; at 32.5 µM (top of the series)) | Potency [7] |
| --- | --- | --- | --- | --- | --- | --- | --- | --- | --- | --- | --- | --- | --- |
| COP(=O)(OC)O/C(C)=C/C(=O)N(C)C | inactive | inactive | inactive | inactive | inactive | inactive | -7.62% | inactive | inactive | inactive |  |  |  |
| CS(=O)(=O)c1ccc(C(=O)C2C(=O)CCCC2=O)c(Cl)c1COCC(F)(F)F | inactive | inactive | inactive | inactive | inactive | inactive |  | inactive | inactive | inactive | 14.7% |  |  |
| NCCOS(=O)(=O)O | inactive | inactive | inactive | inactive | inactive | inactive |  | inactive | inactive | inactive | -1.11% |  |  |
| COP(=O)(O)OC | inactive | inactive | inactive | inactive | inactive | inactive | -8.98% | inactive | inactive | inactive |  |  |  |
| C/C(=N\NC(=O)Nc1cc(F)cc(F)c1)c1ncccc1C(=O)O | inactive | inactive | inactive | inactive | inactive | inactive |  | inactive | inactive | inactive | -0.0536% |  |  |
| COC(=O)c1ccccc1CS(=O)(=O)NC(=O)Nc1nc(OC)cc(OC)n1 | inactive | inactive | inactive | inactive | inactive | inactive |  | inactive | inactive | inactive | 1.94% |  |  |
| CCN(CCO)CCO | inactive | inactive | inactive | inactive | inactive | inactive |  | inactive | inactive | inactive | -3.36% |  |  |
| Cc1ccc2c(c1)C1CN(C)CCC1N2 (stereo unspecified) | inactive | inactive | inactive | inactive | inactive | inactive |  | inactive | inactive | inactive | -4.51% |  |  |
| O=C1CC(=O)NC(=O)N1 | inactive | inactive | inactive | inactive | inactive | inactive |  | inactive | inactive | inactive | -4.6% |  |  |
| O=C(O)C(Br)(Br)Br | inactive | inactive | inactive | inactive | inactive | inactive |  | inactive | inactive | inactive | 6.64% |  |  |
| C[C@H](N)C(=O)c1ccccc1 | inactive | inactive | inactive | inactive | inactive | inactive | 4.39% | inactive | inactive | inactive | -5.09% |  |  |
| N[C@@H]1C[C@H]1c1ccccc1 | inactive | inactive | inactive | inactive | inactive | inactive |  | inactive | inactive |  | 1.81% |  |  |
| C=C1C[C@@H]2[C@H](CC[C@]3(C)C(=O)CC[C@@H]23)[C@@]2(C)C=CC(=O)C=C12 | inactive |  |  |  |  |  |  |  |  |  |  |  |  |
| COc1ccc(CN2CCNCC2)c(OC)c1OC | inactive | inactive | inactive | inactive | inactive | inactive |  | inactive | inactive | inactive |  | 3.39% |  |
| C=CC1(C)OC(=O)N(c2cc(Cl)cc(Cl)c2)C1=O (stereo unspecified) | inactive | inactive | inactive | inactive | inactive | inactive |  | inactive | inactive | inactive | -20.8% and -18.1% |  |  |
| CC(=O)CN(CC(C)=O)N=O | inactive | inactive | inactive | inactive | inactive | inactive |  | inactive | inactive | inactive | -5.98% |  |  |
| CCN(CC)CCOC(=O)C(O)(c1ccccc1)c1ccccc1 | inactive | inactive | inactive | inactive | inactive | inactive |  | inactive | inactive | inactive | 1.82% |  |  |
| OCC(Cl)CCl (stereo unspecified) | inactive | inactive | inactive | inactive | inactive | inactive |  | inactive | inactive | inactive | 3.3% |  |  |
| CCN[C@@H](C)Cc1ccccc1 | inactive | inactive | inactive | inactive | inactive | inactive | 0.895% | inactive | inactive | inactive |  |  |  |
| O=c1[nH]oc2c1CCNC2 | inactive | inactive | inactive | inactive | inactive | inactive |  | inactive | inactive | inactive | -5.36% |  |  |
| CC(C)[N+](C)(CCC(C(N)=O)(c1ccccc1)c1ccccc1)C(C)C | inactive | inactive | inactive | inactive | inactive | inactive |  | inactive | inactive | inactive |  | 1.94% |  |
| O=C(O)c1c(Cl)ccc2cc(Cl)cnc12 | inactive | inactive | inactive | inactive | inactive | inactive |  | inactive | inactive | inactive | 3.83% |  |  |
| CC(C)(C1CCC(O)CC1)C1CCC(O)CC1 (stereo unspecified) | inactive | inactive | inactive | inactive | inactive | 49 µM [activator] (active) |  | inactive | inactive | inactive |  |  | 54.5 µM (active) |
| O=C(CCl)NCO | inactive | inactive | inactive | inactive | inactive | inactive |  | inactive | inactive | inactive | -9.09% |  |  |
